Out of some 4,400 compounds screened, about 3,700 (84%) were called active.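 Rule for the calls: active = inhibition above about 39% in either of two replicate wells at 20 µM (limit read from the data); inactive = the rest.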 So high a share suggests a set chosen from earlier hits. Only a sample is shown.
experiment: tim23-1 mutant yeast growth inhibitors, confirmation, luminescence, single concentration (AID 463218);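 note: temperature-sensitive tim23-1 mutant grown at 25 °C; 0% = DMSO wells with yeast and 100% = medium wells without yeast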; conditions: S. cerevisiae tim23-1 growth, BacTiter-Glo luminescence, 24 h; at 20 µM; stronger effect = higher value

Structure (SMILES) | inhibition
Cc1cc2ccccn2c1C(C[N+](=O)[O-])c1c(F)cccc1Cl (stereo not drawn) | 58.5% (active)
Cc1ccc(-c2nc3ccccc3c(=O)n2-c2ccc(Br)cn2)cc1 | 53.6% (active)
COc1cccc(N2C(=O)NC(=O)/C(=C\c3ccc([N+](=O)[O-])s3)C2=O)c1 | 78.3% (active)

Source: PubChem BioAssay AID463218 (Sanford-Burnham Center for Chemical Genomics, 2010)
